Laboratory results published in PubChem BioAssay (NCATS).
Inconclusive results are not listed. Active and inactive are the calls of the source. Unless noted, the call rests on the fitted dose curve.

What was measured:
[1] = target: Bile acid receptor (Homo sapiens) (UniProt Q96RI1); experiment: qHTS assay for small molecule antagonists of farnesoid X receptor signaling (AID 588526); further: on the % scale 0 is the no-effect control and ±100 the full control effect
In short: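 Beta-lactamase reporter antagonist mode: HEK293T FXR-UAS-bla cells, titrated compound, CDCA stimulation, 16 h 37 C, CCF4 dye 2 h RT. Data normalized to CDCA 50 uM and DMSO; Hill-fit IC50.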

[2] = target: Bile acid receptor (Homo sapiens) (UniProt Q96RI1); experiment: qHTS assay for small molecule agonists of farnesoid X receptor signaling (AID 588527); conditions: HEK293T FXR-UAS-bla, beta-lactamase ratio, 16 h; activation: stronger effect = higher value;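 further: series mostly up to about 77 µM; 0% = vehicle basal and 100% = reference agonist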
In short: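 Quantitative HTS used FXR-UAS-bla HEK293T cells with 16 h compound incubation at 37 C. EC50 values came from concentration-response curves normalized to chenodeoxycholic acid.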

[3] = target: Peroxisome proliferator-activated receptor delta (Homo sapiens) (UniProt Q03181); experiment: qHTS assay for small molecule agonists of peroxisome proliferator-activated receptor delta signaling (AID 588534);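 further: 0% = DMSO basal wells and 100% = positive control agonist at 10 µM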
Chain of Peroxisome proliferator-activated receptor delta (Homo sapiens) (Q03181 whole entry, looked up): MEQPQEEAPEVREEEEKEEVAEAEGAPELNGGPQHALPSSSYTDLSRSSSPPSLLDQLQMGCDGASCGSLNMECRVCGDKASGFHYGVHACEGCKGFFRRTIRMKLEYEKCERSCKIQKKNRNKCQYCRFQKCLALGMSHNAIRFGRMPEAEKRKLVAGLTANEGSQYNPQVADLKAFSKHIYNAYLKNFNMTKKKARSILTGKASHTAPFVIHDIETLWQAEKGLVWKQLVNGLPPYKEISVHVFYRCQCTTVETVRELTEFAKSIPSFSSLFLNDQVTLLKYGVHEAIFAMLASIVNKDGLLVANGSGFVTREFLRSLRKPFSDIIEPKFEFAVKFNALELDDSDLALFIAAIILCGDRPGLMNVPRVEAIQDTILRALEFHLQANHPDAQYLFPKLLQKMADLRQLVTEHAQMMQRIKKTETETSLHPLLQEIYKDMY
In short: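 Agonist-mode qHTS; reporter cells, 5 hrs 37 C pre-incubation; compound titration, 18 hrs 37 C; CCF4 dye, 2 hrs RT; fluorescence read. EC50/efficacy via Hill fit.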

[4] = qHTS assay for small molecule antagonists of peroxisome proliferator-activated receptor delta signaling (AID 588535; active means well fitted inhibition curve with a large enough effect in the signal ratio, with a control signal flat, not every such curve was filed as active; the % refers to the signal ratio;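 on max response: cells co-treated with a PPAR-delta agonist as stimulator during compound exposure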); conditions: HEK293T PPARd-UAS-bla, beta-lactamase FRET ratio, 18 h; 460 nm channel
In short: (§1)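 Titrations were run on PPAR-delta-UAS-bla HEK293T cells in charcoal/dextran-stripped serum, incubated 18 h at 37 C. CCF4 fluorescence (460/530 nm) after 2 h RT; Hill equation yields IC50 and maximal response.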

[5] = target: Peroxisome proliferator-activated receptor delta (Homo sapiens) (UniProt Q03181); experiment: as above
In short: as §1

[6] = target: Peroxisome proliferator-activated receptor gamma (Homo sapiens) (UniProt P37231); experiment: qHTS assay for small molecule agonists of peroxisome proliferator-activated receptor gamma signaling (AID 588536; active means well fitted curve in the direction sought with a large enough effect in the signal ratio, with a control signal flat, not every such curve was filed as active; the % refers to the signal ratio;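 further: 0% = DMSO basal wells and 100% = rosiglitazone at 2 µM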)
Chain of Peroxisome proliferator-activated receptor gamma (Homo sapiens) (P37231 whole entry, looked up): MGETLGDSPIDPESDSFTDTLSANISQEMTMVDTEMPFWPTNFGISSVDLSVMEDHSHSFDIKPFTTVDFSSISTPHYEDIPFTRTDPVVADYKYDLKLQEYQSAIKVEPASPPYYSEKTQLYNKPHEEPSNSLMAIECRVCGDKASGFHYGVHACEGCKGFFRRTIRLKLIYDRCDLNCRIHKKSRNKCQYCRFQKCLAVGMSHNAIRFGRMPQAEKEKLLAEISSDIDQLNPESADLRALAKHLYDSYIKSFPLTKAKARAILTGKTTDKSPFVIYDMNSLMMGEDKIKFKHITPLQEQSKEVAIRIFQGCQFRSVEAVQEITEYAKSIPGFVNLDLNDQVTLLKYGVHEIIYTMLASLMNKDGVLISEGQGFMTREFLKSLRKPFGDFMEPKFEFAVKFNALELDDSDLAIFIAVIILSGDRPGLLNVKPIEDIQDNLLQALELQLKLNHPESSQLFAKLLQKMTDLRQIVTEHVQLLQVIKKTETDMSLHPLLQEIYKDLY
In short: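 Using GeneBLAzer HEK293 cells, response was quantified by CCF4 fluorescence and normalized between basal DMSO (0%) and rosiglitazone 2 uM (100%); curves yielded half-maximal stimulation concentration and efficacy.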

[7] = target: Peroxisome proliferator-activated receptor gamma (Homo sapiens) (UniProt P37231); experiment: qHTS assay for small molecule antagonists of peroxisome proliferator-activated receptor gamma signaling (AID 588537; active means well fitted inhibition curve with a large enough effect in the signal ratio, with a control signal flat, not every such curve was filed as active; the % refers to the signal ratio;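 further: reporter cells co-stimulated with 50 nM rosiglitazone agonist during compound treatment; % of control where 0% means no effect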)
In short: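 Antagonist-mode β-lactamase reporter screen run as a titration series. HEK293 PPARγ-UAS-bla cells are stimulated with rosiglitazone (50 nM final) for 16 h, then CCF4 is read at 460/530 nm. Data are scaled between DMSO and rosiglitazone and fitted to the Hill equation.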

[8] = target: Vitamin D3 receptor (Homo sapiens) (UniProt P11473); experiment: qHTS assay for small molecule antagonists of vitamin D receptor signaling (AID 588541);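 further: receptor activated by calcitriol during compound treatment; series mostly up to about 77 µM; on the % scale 0 is the no-effect control and ±100 the full control effect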
Chain of Vitamin D3 receptor (Homo sapiens) (P11473 whole entry, looked up): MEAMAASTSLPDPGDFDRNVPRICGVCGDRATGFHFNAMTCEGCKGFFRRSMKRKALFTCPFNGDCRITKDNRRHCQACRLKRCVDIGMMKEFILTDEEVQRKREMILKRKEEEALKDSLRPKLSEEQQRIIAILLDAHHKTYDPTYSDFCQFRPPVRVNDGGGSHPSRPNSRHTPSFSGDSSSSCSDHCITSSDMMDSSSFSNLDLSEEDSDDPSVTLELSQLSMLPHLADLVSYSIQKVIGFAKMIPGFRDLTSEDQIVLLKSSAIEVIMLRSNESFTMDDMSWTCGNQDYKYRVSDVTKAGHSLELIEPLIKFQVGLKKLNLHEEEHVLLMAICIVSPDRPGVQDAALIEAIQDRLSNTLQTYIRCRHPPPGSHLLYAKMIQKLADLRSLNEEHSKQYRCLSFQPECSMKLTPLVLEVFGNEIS
In short: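 Antagonist-mode beta-lactamase reporter assay: HEK293T VDR-UAS-bla cells were exposed to titrated compound alongside 1-alpha,25-dihydroxyvitamin D3 at 3 nM final for 16 h. Values were normalized to the 50 nM agonist control and DMSO basal, with IC50 and efficacy from Hill equation fits.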

[9] = qHTS assay for small molecule agonists of retinoid X receptor alpha signaling (AID 588544); conditions: HEK293T RXRa-UAS-bla, beta-lactamase reporter, 18 h; 530 nm emission;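 on activation: 0% = DMSO basal wells and 100% = reference agonist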
[10] = target: Retinoic acid receptor RXR-alpha (Homo sapiens) (UniProt P19793); experiment: as above
Chain of Retinoic acid receptor RXR-alpha (Homo sapiens) (P19793 whole entry, looked up): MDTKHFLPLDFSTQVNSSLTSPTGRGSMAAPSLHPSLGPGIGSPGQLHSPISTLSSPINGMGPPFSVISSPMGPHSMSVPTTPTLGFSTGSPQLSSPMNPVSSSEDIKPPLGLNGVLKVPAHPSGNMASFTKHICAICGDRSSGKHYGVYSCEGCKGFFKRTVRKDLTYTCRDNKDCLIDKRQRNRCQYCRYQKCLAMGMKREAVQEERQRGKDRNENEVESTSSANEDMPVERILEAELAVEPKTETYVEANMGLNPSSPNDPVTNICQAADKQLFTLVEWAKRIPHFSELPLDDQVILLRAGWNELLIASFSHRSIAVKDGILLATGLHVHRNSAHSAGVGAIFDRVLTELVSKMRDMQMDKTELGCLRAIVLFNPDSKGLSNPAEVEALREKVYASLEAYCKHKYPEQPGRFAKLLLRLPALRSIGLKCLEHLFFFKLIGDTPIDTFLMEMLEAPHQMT

[11] = target: Thyroid hormone receptor beta (Homo sapiens) (UniProt P10828); experiment: qHTS assay for small molecule agonists of thyroid hormone receptor beta signaling (AID 588545);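 further: 0% = DMSO only and 100% = 10 nM T3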
Chain of Thyroid hormone receptor beta (Homo sapiens) (P10828 whole entry, looked up): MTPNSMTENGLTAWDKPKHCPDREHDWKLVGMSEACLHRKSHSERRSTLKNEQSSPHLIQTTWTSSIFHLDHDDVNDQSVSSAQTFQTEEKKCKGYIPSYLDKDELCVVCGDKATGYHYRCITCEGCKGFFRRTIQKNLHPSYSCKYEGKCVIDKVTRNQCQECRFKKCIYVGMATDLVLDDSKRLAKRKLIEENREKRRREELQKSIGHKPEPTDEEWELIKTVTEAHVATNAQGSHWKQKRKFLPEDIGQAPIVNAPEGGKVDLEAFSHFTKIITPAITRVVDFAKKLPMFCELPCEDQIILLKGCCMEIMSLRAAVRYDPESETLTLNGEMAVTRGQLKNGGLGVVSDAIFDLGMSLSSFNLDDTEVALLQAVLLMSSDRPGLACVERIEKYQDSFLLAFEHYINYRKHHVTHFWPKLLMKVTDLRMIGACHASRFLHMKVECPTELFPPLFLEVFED
In short: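 TR-UAS-bla GripTite HEK 293 cells (2500/well, medium with 2% charcoal/dextran FBS) were treated in agonist mode for 18 h at 37 C, titrated. Beta-lactamase was read by CCF4 ratio after 2 h; normalized to 10 nM T3 (100%) and DMSO, Hill-fitted for EC50 and efficacy.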

[12] = qHTS assay for small molecule antagonists of retinoid X receptor alpha signaling (AID 588546; active means well fitted inhibition curve with a large enough effect in the signal ratio, with a control signal flat, not every such curve was filed as active; the % refers to the signal ratio;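 further: cells stimulated with 9-cis-retinoic acid as agonist; on the % scale 0 is the no-effect control and ±100 the full control effect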); conditions: HEK293T RXRa-UAS-bla, beta-lactamase ratio, antagonist mode; measured here: W530 green channel, cytotoxicity proxy
In short: (§2)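 Beta-lactamase reporter inhibition, read as CCF4 fluorescence ratio (ex 405, em 460/530 nm) after 2 h at RT. HEK293T UAS-bla cells, 2500/well, were stimulated with 9-cis-RA at 500 or 100 nM final alongside test compound for 18 h at 37 C.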

[13] = target: Retinoic acid receptor RXR-alpha (Homo sapiens) (UniProt P19793); experiment: as above; conditions: HEK293T RXRa-UAS-bla, beta-lactamase ratio, antagonist mode
In short: as §2

[14] = target: Thyroid hormone receptor beta (Homo sapiens) (UniProt P10828); experiment: qHTS assay for small molecule antagonists of thyroid hormone receptor beta signaling (AID 588547; active means well fitted inhibition curve with a large enough effect in the signal ratio, with a control signal flat, not every such curve was filed as active; the % refers to the signal ratio;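 further: cells stimulated with 0.4 nM T3 agonist during compound exposure; series mostly up to about 77 µM; on the % scale 0 is the no-effect control and ±100 the full control effect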); conditions: TR-UAS-bla HEK293, beta-lactamase ratio, antagonist mode, 18 h
In short: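 Inhibition of T3-driven (0.4nM final) beta-lactamase reporter activity was measured over 0.59 nM to 92 uM compound after 18 h at 37 C. The cells were GripTite HEK293 TR-UAS-bla in charcoal/dextran-stripped serum, with CCF4 ratio read-out and IC50 from Hill fits.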

[15] = qHTS assay for small molecule activators of the p53 signaling pathway (AID 651743; active means well fitted activation curve with a large enough effect in the signal ratio, not every such curve was filed as active; the % refers to the signal ratio; further: series mostly up to about 92 µM; % of control where 0% means no effect); conditions: HCT-116 p53RE-bla, beta-lactamase FRET ratio, 16 h; activation: stronger effect = higher value
In short: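 After 16 hours compound treatment at 37 C, HCT-116 cells stably expressing p53RE-driven beta-lactamase were loaded with LiveBLAzer B/G FRET substrate for 2 hours at room temperature. Fluorescence intensity served as the p53 activation read-out.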

[16] = qHTS assay for small molecule activators of the nuclear factor-kappa B (NF-kB) signaling pathway (AID 651749; active means well fitted activation curve with a large enough effect in the signal ratio; the % refers to the signal ratio; further: series mostly up to about 77 µM; % of control where 0% means no effect); conditions: NF-kB-bla ME-180 cells, beta-lactamase FRET ratio, 16 h; activation: stronger effect = higher value
In short: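 Activation measured after 16 hr compound treatment at 37C, 5% CO2, of 2,000 ME-180 cells/well stably expressing an NF-kB response element–driven beta-lactamase reporter, via FRET-disruption fluorescence.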

[17] = qHTS assay for environmental chemicals that activate the Aryl hydrocarbon Receptor (AhR) signaling pathway (AID 651777; active means well fitted curve in the direction sought with a large enough effect; an effect the other way counts as inactive or inconclusive; further: % of control where 0% means no effect; nearly all actives have a fitted effect of over 15% in size); conditions: 1A2-DRE human hepatoma cells, luciferase, 24 h; activation: stronger effect = higher value
In short: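 Quantitative HTS in stably transfected human liver-derived cells whose luciferase gene sits downstream of the CYP1A2 promoter and dioxin response element. After 24 hr exposure at 37 C, One-Glo luminescence was measured.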

[18] = target: Peroxisome proliferator-activated receptor alpha (Homo sapiens) (UniProt Q07869); experiment: qHTS assay for small molecule agonists of the peroxisome proliferator-activated receptor alpha (PPARalpha) signaling pathway (AID 651778; active means well fitted curve in the direction sought with a large enough effect; an effect the other way counts as inactive or inconclusive; further: % of control where 0% means no effect); conditions: PathHunter PPARalpha complementation, chemiluminescence, 6 h; max response: stronger effect = higher value
Chain of Peroxisome proliferator-activated receptor alpha (Homo sapiens) (Q07869 whole entry, looked up): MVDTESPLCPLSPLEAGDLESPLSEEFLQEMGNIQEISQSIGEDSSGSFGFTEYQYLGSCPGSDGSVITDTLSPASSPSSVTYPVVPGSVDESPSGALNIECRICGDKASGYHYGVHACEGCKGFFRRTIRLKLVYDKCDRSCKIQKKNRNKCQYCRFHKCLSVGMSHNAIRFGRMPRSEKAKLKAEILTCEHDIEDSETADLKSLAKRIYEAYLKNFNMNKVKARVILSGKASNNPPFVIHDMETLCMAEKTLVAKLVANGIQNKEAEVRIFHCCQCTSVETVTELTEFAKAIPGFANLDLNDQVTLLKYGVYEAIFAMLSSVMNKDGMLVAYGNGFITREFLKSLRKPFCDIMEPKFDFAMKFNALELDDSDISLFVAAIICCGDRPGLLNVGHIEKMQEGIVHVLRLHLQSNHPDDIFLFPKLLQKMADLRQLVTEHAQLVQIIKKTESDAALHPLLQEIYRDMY
In short: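 Chemiluminescence from complemented enzyme reported PPARalpha activation in cells after 6 hr of compound treatment at 37 C. The detection reagent was incubated for 60 min at room temperature, and compounds were scored as agonists.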

[19] = qHTS assay for small molecule agonists of the antioxidant response element (ARE) signaling pathway measured by Nrf2-dependant transcriptional activity (AID 720636; active means well fitted curve in the direction sought with a large enough effect in the repeat runs; an effect the other way counts as inactive or inconclusive; further: % of control where 0% means no effect)
In short: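 Quantitative HTS format in HepG2 cells stably expressing an ARE-luciferase reporter; 16 hr compound treatment at 37 C, luciferase signal detected with ONE-Glo.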

[20] = qHTS assay for small molecule agonists of the antioxidant response element (ARE) signaling pathway measured by Nrf2-dependant transcriptional activity - cell viability counter screen (AID 720653; active means well fitted curve in the direction sought with a large enough effect in the repeat runs; an effect the other way counts as inactive or inconclusive; further: on the % scale 0 is the no-effect control and ±100 the full control effect); conditions: ARE-bla HepG2 viability, CellTiter-Glo ATP luminescence, 16 h; max response: stronger effect = lower value
In short: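 Cytotoxicity counter screen: intracellular ATP quantified by CellTiter-Glo luminescence in the same ARE-bla HepG2 plates, after 16 h compound exposure and a 2 h beta-lactamase substrate step.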

[21] = qHTS assay for cell viability of HEK293 cells (AID 743288; active means well fitted curve in the direction sought with a large enough effect; an effect the other way counts as inactive or inconclusive; further: on the % scale 0 is the no-effect control and ±100 the full control effect; nearly all actives have a fitted effect of over 50% in size); conditions: ATP luminescence (CellTiter-Glo), 18 h; max response: stronger effect = lower value
In short: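 Quantitative high-throughput screen: compounds were pinned onto parental HEK293 cells (2,000 per well) after a minimum 5 h settling at 37 C, incubated 18 h at 37 C, and intracellular ATP measured by luciferase luminescence.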

[22] = qHTS assay for cell viability of the p53RE-bla HCT-116 cell line (AID 743292; active means well fitted curve in the direction sought with a large enough effect; an effect the other way counts as inactive or inconclusive; further: on the % scale 0 is the no-effect control and ±100 the full control effect; nearly all actives have a fitted effect of over 55% in size)
In short: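 Viability of compound-treated p53RE-bla HCT-116 cells is taken from ATP-dependent luciferase luminescence. Treatment lasts 16 h at 37 C after a 5 h settling period; detection follows 30 min at room temperature.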

[23] = target: Nuclear receptor subfamily 1 group I member 2 (Rattus norvegicus) (UniProt Q9R1A7); experiment: qHTS assay for small molecule activators of the rat pregnane X receptor (rPXR) signaling pathway (AID 651751; call rule not given here; further: 0% is about no effect); conditions: rPXR reporter cells, luciferase (One-Glo), 24 h
Chain of Nuclear receptor subfamily 1 group I member 2 (Rattus norvegicus) (Q9R1A7 whole entry, looked up): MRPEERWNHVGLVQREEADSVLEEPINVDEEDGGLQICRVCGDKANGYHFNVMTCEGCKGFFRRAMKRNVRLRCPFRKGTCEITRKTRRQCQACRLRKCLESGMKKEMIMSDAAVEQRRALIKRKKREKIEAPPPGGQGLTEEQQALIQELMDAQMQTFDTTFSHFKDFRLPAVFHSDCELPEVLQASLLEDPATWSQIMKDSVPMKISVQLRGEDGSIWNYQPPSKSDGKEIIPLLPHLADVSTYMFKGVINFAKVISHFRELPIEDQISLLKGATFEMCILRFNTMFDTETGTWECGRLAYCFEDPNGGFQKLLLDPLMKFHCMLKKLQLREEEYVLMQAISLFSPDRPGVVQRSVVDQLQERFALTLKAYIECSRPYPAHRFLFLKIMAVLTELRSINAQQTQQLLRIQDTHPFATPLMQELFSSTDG

[24] = qHTS assay for small molecule activators of the human pregnane X receptor (PXR) signaling pathway (AID 720659; call rule not given here; further: 0% is about no effect)
[25] = target: Glucocorticoid receptor (Homo sapiens) (UniProt P04150); experiment: qHTS assay for small molecule agonists of glucocorticoid receptor signaling (AID 588532; active means well fitted curve in the direction sought with a large enough effect in the signal ratio, with a control signal flat; the % refers to the signal ratio;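 further: 100% = dexamethasone at 0.1 µM and 0% = DMSO only wells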); conditions: HeLa MMTV-bla, beta-lactamase ratio, agonist, 18 h; activation: stronger effect = higher value, percent of dexamethasone control, DMSO zero
Chain of Glucocorticoid receptor (Homo sapiens) (P04150 whole entry, looked up): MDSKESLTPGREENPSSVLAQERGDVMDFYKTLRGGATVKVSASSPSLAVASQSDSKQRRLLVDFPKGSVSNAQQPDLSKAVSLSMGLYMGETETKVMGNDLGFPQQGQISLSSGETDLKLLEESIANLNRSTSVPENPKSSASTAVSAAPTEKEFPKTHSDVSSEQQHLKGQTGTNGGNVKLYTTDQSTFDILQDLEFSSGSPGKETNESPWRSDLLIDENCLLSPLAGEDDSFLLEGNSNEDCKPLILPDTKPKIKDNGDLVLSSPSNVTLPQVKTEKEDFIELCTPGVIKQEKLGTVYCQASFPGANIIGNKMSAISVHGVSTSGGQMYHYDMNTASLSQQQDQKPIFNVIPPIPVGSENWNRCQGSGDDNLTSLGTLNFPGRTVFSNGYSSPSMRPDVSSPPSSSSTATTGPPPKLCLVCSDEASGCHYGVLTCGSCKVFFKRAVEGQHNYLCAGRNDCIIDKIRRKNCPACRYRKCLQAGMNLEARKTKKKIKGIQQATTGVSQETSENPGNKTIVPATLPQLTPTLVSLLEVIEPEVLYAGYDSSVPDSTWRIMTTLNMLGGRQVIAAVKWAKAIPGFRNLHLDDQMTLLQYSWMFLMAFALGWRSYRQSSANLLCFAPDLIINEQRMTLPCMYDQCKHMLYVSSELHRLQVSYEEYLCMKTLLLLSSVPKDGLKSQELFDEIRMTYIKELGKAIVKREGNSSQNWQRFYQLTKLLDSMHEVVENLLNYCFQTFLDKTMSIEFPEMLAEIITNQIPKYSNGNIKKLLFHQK
In short: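 Using MMTV-bla HeLa cells in medium with 1% stripped FBS and 25 mM HEPES, compounds were titrated and incubated overnight-length (18 h). Beta-lactamase cleavage of CCF4 was quantified by dual-emission fluorescence.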

[26] = target: Vitamin D3 receptor (Homo sapiens) (UniProt P11473); experiment: qHTS assay for small molecule agonists of vitamin D receptor signaling (AID 588543);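 further: 0% = DMSO basal and 100% = reference agonist control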
In short: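 qHTS in agonist mode: compound titrations stimulate a VDR-driven β-lactamase reporter in HEK293T cells over 16 h at 37 °C. Response normalized to 50 nM 1α,25-dihydroxyvitamin D3 = 100%, DMSO = 0%; Hill fitting gives EC50 and maximal response.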

Chain of Bile acid receptor (Homo sapiens) (Q96RI1 whole entry, looked up): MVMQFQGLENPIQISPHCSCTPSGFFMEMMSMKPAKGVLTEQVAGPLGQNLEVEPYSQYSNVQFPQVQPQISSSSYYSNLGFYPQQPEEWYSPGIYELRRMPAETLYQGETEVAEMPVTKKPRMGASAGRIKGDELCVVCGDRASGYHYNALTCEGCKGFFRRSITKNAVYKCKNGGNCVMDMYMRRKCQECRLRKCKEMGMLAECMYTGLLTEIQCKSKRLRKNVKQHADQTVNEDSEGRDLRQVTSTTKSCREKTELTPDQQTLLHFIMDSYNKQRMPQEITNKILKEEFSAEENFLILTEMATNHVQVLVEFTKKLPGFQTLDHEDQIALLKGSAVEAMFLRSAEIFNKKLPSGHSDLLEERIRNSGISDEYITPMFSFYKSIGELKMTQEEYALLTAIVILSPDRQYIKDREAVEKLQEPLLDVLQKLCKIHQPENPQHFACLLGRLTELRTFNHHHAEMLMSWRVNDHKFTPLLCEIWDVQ

With `CC(C)COP(=O)(OCC(C)C)OCC(C)C` the Potency [1] was “inactive”, the activation [2] was 4.76% (inactive) and the outcome [3] was “inactive”. For the same molecule, the max response [4] was 21.8%, the Potency [5] was “inactive” and the Potency [6] was “inactive”. The Potency [7] was “inactive”, the Potency [8] was “inactive” and the max response [9] was -15.8%. For the same molecule, the Potency [10] was “inactive”, the Potency [11] was “inactive” and the max response [12] was -13.9%. The max response [13] was 3.45% (inactive), the activity change % (negative = inhibition) [14] was -6.4% (inactive) and the activation [15] was -2.4% (inactive). The activation [16] was -3.3% (inactive), the activation [17] was -1.96% (inactive) and the max response [18] was -1.01% (inactive). For the same molecule, the Potency [19] was “inactive”, the max response [20] was -13.2% (inactive) and the max response [21] was -10% (inactive). The Potency [22] was “inactive”, the max response [23] was -5.22% (inactive) and the outcome [24] was “inactive”.

In the case of `COC(=O)C(C)Oc1ccc(Oc2ccc(Cl)cc2Cl)cc1` (centres undefined), the Potency [1] is reported as “inactive”, the activation [2] is reported as -6.35% (inactive) and the activation [25] is reported as -5.37% (inactive). For the same molecule, the outcome [3] was “inactive”, the Potency [10] was “inactive” and the Potency [11] was “inactive”. For the same molecule, the max response [12] was -8.87%, the max response [13] was -16.7% (inactive) and the activation [15] was -3.5% (inactive). The activation [16] was -0.397% (inactive), the activation [17] was -0.824% (inactive) and the Potency [19] was “inactive”. For the same molecule, the max response [20] was -5.74% (inactive), the max response [21] was -4.71% (inactive) and the Potency [22] was “inactive”. For the same molecule, the max response [23] was -0.585% (inactive) and the outcome [24] was “inactive”.

For `COC(=O)c1ccccc1S(=O)(=O)NC(=O)Nc1nc(C)nc(OC)n1`, the Potency [1] was “inactive”, the activation [2] was -2.54% (inactive) and the outcome [3] was “inactive”. The max response [4] was 36.9%, the Potency [5] was “inactive” and the Potency [8] was “inactive”. The outcome [26] was “inactive”, the Potency [11] was “inactive” and the max response [12] was -10.3%. The max response [13] was 25.6% (inactive), the activation [15] was 6.08% (inactive) and the activation [17] was -1.13% (inactive). For the same molecule, the max response [18] was 5.99% (inactive), the Potency [19] was “inactive” and the max response [20] was 13.7% (inactive). For the same molecule, the max response [21] was 9.36% (inactive) and the max response [23] was -8.23% (inactive).

In the case of `Cn1c(=O)[nH]c(=O)n(C2CCCCC2)c1=O`, the activation [2] is reported as 2.64% (inactive).

For `CCCCCCCCCCCCCCCCCCN`, the activation [2] was 1.62% (inactive).

In the case of `CCCCCCCCCCCCCCCCN(C)C`, the activation [2] is reported as 3.83% (inactive).

For `CC(C)N(C(=O)SCC(Cl)=C(Cl)Cl)C(C)C`, the activation [2] was 4.22% (inactive), the activation [25] was 18.5% (inactive) and the outcome [3] was “inactive”. For the same molecule, the Potency [8] was “inactive”, the outcome [26] was “inactive” and the max response [12] was 9.5%. For the same molecule, the max response [13] was 10.8% (inactive), the activity change % (negative = inhibition) [14] was -15.2% (inactive) and the activation [15] was -5.02% (inactive). The activation [16] was -1.22% (inactive), the Potency [19] was “inactive” and the max response [20] was 15.1% (inactive). For the same molecule, the max response [21] was 2.96% (inactive).
